Several values for one entry are separate records, joined by “and”; a condition that tells them apart may be missing. Equal entries are not always repeated. Records with an inconclusive call do not appear. Activity calls are given as the source filed them. Unless noted, the call rests on the fitted dose curve; in most records, active means well fitted curve in the direction sought with a large enough effect; inconclusive means small, poorly fitted or top-dose-only effect, or another doubt; inactive means no such curve, though single readings can be large; an effect the other way counts as inactive or inconclusive. Where a SMILES comes first, the peptide text is derived from it. The star is where a group is joined. Cbz = O=C(OCc1ccccc1)*; CH2F = FC*
Legend:
[1] = system: Zika virus NS2B-NS3 protease; experiment: Primary screen GU AMC qHTS for Zika virus inhibitors (AID 1347154);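 further: 0% = no-inhibitor control and -100% = no-enzyme control; nearly all actives have a fitted effect of over 70% in size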
Summary of the method: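 Fluorogenic AMC-substrate cleavage by noncovalent NS2B-NS3 protease complex (25 nM, pH 8.0 Tris buffer with Tween 20) followed for 15 minutes at room temperature (~20% conversion). Percent inhibition from ex340/em450 signal change, fitted by 4-parameter Hill equation.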

[2] = Primary qHTS for small molecule stabilizers of the endoplasmic reticulum resident proteome: Secreted ER Calcium Modulated Protein (SERCaMP) assay (AID 1508630); further: on the % scale 0 is the no-effect control and ±100 the full control effect
Summary of the method: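 The SH-SY5Y reporter protocol was run at 3 concentrations up to 38.3 uM (primary) or 11 concentrations (follow-up): 16 h compound, 100 nM thapsigargin for 4 h, then extracellular luciferase luminescence.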

[3] = AP1 Signaling Pathway (AID 357; active means well fitted curve in either direction with a large enough effect, not every such curve was filed as active;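 further: ME-180 reporter cells stimulated with EGF at its EC50 level; on the % scale 0 is the no-effect control and ±100 the full control effect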); settings: ME-180 AP-1-bla reporter, EGF-induced, beta-lactamase ratio, 5 h
Summary of the method: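 Read-out was the 460nm/530nm emission ratio (excitation 405nm) after CCF4 loading for 2.5 hours at room temperature. Cells carried an AP-1-driven beta-lactamase reporter, were stimulated with EC50 EGF plus compound for 5 hours, and AC50 values came from titrations.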

[4] = biological target: Cytochrome P450 1A2 (Homo sapiens) (UniProt P05177); experiment: p450-cyp1a2 (AID 410; calls by dose curve;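 further: -100% = full effect of reference inhibitor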)
Chain of Cytochrome P450 1A2 (Homo sapiens) (P05177 whole entry, looked up): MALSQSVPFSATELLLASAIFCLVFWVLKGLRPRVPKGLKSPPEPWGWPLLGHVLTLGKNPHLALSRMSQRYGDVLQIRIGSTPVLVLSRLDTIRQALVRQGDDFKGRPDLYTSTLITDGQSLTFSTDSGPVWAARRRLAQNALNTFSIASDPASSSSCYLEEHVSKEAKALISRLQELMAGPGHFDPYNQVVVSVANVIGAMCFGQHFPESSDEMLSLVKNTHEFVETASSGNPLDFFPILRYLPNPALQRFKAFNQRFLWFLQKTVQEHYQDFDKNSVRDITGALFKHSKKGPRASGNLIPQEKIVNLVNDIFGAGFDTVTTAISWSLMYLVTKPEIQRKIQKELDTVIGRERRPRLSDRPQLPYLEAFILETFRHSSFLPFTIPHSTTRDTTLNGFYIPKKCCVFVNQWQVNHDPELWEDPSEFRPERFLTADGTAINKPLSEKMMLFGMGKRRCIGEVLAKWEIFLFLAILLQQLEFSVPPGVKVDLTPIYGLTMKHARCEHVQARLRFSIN
Summary of the method: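 20nM CYP1A2, 100uM Luciferin-ME (=Km), 100mM KPO4; cpd 10 min RT; +NADPH regen, 60 min RT; stop/detect 20 min; luminescence. Normalized to furafylline 57 uM = full inhibition.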

[5] = NFAT Signaling Pathway (AID 444; active means well fitted curve in either direction with a large enough effect, not every such curve was filed as active;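 further: carbachol stimulus at about its EC50 of 1 µM final; on the % scale 0 is the no-effect control and ±100 the full control effect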); settings: Jurkat NFAT-bla M1, carbachol, beta-lactamase ratio, 5 h
Summary of the method: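 Read-out: CCF4 FRET ratio (460 nm/530 nm) after 1 h RT dye loading, used for %activity and AC50 from titration series. Cells: Jurkat NFAT-β-lactamase/M1 line, treated with compound plus 1 uM carbachol for 5 h, 37 °C.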

[6] = Stat Signaling Pathway (AID 446; active means well fitted curve in either direction with a large enough effect, not every such curve was filed as active;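 further: ME-180 cervical cancer cells given 40 pM IL-6 alongside compound; SIE-controlled beta-lactamase reporter measured as 460/530 nm FRET emission ratio; on the % scale 0 is the no-effect control and ±100 the full control effect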); settings: ME-180 (cervical carcinoma) SIE beta-lactamase reporter, IL-6 stimulated, 5 h
Summary of the method: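 Emission at 460 and 530 nm (excitation 405 nm) reports SIE-controlled beta-lactamase in ME-180 cells. Cells received compound with 40 pM IL-6 for 5 hrs at 37 C; data scaled between 300 pM IL-6 and 125 nM JAK-inhibitor controls.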

[7] = biological target: Glucocorticoid receptor (Homo sapiens) (UniProt P04150); experiment: GR-GFP Redistribution (AID 450;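 active means compounds whose dose series gives a full or clear partial fitted curve of increased nuclear translocation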; further: potency means the concentration at half of the fitted maximal effect); settings: U2OS GR-GFP nuclear translocation, laser cytometry, 2 h
Chain of Glucocorticoid receptor (Homo sapiens) (P04150 whole entry, looked up, the tested form may be a part): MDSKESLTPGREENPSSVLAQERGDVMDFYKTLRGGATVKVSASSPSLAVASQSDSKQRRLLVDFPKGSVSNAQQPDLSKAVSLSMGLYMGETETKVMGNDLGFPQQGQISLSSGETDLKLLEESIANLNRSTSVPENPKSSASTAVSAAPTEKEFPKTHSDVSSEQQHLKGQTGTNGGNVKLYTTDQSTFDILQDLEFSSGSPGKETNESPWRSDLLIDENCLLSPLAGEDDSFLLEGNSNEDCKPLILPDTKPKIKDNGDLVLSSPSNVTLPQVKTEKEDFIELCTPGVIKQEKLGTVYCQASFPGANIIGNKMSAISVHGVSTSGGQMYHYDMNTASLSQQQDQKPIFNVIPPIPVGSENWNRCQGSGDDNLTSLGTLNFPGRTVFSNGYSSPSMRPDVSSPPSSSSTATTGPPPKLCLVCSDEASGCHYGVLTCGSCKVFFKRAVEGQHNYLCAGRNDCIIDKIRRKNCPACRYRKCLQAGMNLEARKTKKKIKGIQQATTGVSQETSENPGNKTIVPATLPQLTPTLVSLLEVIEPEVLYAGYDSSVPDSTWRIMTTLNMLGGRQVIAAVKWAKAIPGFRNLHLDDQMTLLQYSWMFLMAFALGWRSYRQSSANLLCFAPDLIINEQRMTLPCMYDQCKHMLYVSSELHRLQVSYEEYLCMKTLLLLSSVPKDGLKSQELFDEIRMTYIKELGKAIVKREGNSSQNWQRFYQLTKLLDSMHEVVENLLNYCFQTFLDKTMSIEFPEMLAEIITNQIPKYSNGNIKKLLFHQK

[8] = biological target: Glucocorticoid receptor (Homo sapiens) (UniProt P04150); experiment: GR-EFC Redistribution (AID 451; calls by dose curve; further: potency means the concentration at half of the fitted maximal effect); settings: CHO-K1 GR-EFC translocation, beta-gal luminescence, 2 h
Summary of the method: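 Translocation of GR-ED fusion to nuclear EA restores b-gal, read by luminescence after 1 h room-temperature detection. Engineered CHO-K1 biosensor cells, 1,000/well, exposed 2 h at 37 C to titrations up to 46 uM final.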

[9] = biological target: Mitogen-activated protein kinase 10 (Mus musculus) (UniProt Q61831); experiment: JNK3 AlphaScreen Assay (AID 530; active means well fitted curve in either direction with a large enough effect, not every such curve was filed as active)
Summary of the method: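 Kinase buffer: 20 mM Tris-HCl pH 7.6, 10 mM MgCl2, 1 mM DTT, 0.1 mM Na3VO4, 0.01% Tween-20; ATP 10 uM. Substrate biotin-GST-cJun(1-79), enzyme from activated HepG2 lysates. Detection by Ser73 phospho-antibody AlphaScreen.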

[10] = biological target: 3',5'-cyclic-AMP phosphodiesterase 4B (Homo sapiens) (UniProt Q07343); experiment: qHTS Assay for Inhibitors of PDE-IV (AID 607; active means well fitted activation curve with a large enough effect in the main read-out, with a control signal flat, not every such curve was filed as active; further: % of control where 0% means no effect)
Chain of 3',5'-cyclic-AMP phosphodiesterase 4B (Homo sapiens) (Q07343 whole entry, looked up): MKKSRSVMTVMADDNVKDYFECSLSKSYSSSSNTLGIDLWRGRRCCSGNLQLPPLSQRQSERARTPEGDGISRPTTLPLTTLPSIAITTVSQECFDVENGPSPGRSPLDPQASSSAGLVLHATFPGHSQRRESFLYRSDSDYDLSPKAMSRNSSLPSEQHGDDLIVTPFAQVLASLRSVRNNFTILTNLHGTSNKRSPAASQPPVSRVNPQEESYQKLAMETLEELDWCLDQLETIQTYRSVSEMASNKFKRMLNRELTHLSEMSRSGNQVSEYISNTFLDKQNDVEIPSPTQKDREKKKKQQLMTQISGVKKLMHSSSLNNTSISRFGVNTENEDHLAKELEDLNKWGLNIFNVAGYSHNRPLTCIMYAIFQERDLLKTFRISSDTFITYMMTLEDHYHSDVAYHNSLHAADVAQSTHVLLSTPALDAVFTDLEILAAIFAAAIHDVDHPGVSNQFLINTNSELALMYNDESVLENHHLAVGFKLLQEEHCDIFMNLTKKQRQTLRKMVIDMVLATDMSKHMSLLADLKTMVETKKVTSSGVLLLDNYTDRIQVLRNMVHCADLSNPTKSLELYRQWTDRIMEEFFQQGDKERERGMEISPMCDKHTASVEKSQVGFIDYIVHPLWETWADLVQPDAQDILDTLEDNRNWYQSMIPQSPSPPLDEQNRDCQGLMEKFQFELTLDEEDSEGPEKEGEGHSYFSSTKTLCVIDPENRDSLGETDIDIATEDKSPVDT
Summary of the method: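 The readout is membrane depolarisation from a cAMP-sensing CNG channel, detected with a potential dye at ex 535/em 590. Cells were HEK293-derived (endogenous PDE-IV) at 1000 cells/well, titrated up to 22.9 uM final.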

[11] = qHTS Assay for Lipid Storage Modulators (AID 1519; calls by dose curve); settings: Drosophila S3 cells, BODIPY lipid droplet/cell ratio, laser cytometry, cells loaded with oleic acid
Summary of the method: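 Cells seeded at 5,000 per well were treated with compounds over a concentration series and loaded with oleic acid (400 uM, as added). Lipid droplet fluorescence (488 nm excitation, 500-530 nm channel) was read by laser-scanning cytometry and normalized to 20 uM Triacsin C.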

[12] = biological target: Ubiquitin carboxyl-terminal hydrolase 1 (Homo sapiens) (UniProt O94782); experiment: Inhibitors of USP1/UAF1: Pilot qHTS (AID 504865);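 further: rhodamine fluorescence freed from ubiquitin-rhodamine substrate followed over time; top concentration of the series differs between compounds; on the % scale 0 is the no-effect control and ±100 the full control effect; nearly all actives have a fitted effect of over 35% in size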
Chain of Ubiquitin carboxyl-terminal hydrolase 1 (Homo sapiens) (O94782 whole entry, looked up): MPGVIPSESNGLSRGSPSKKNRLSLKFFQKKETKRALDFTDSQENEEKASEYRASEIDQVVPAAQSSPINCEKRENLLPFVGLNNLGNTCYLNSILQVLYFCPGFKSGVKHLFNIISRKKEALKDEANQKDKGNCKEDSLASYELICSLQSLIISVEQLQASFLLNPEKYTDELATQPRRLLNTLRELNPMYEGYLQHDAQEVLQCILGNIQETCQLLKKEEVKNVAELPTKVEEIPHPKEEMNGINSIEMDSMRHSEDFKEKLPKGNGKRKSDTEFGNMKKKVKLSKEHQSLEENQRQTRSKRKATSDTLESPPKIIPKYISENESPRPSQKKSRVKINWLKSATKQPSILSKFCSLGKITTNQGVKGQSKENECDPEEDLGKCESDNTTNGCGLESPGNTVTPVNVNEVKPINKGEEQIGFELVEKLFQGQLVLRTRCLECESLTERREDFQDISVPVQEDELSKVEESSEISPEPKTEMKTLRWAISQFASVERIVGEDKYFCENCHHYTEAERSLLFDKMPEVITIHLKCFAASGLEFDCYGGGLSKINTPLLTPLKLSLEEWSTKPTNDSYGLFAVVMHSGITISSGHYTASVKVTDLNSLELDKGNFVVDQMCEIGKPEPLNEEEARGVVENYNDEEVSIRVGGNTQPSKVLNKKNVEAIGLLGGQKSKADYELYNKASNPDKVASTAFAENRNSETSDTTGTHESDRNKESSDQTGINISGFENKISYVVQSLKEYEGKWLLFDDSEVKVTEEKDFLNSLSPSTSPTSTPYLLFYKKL
Summary of the method: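 Enzyme-free wells gave the negative control, while test wells held 1nM USP1/UAF1 preincubated with compound for 15 min at room temperature. Ub-Rho at 150nM final started the reaction, and fluorescence at 480/540 nm was recorded kinetically.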

[13] = biological target: Guanine nucleotide-binding protein G(i) subunit alpha-1 (Homo sapiens) (UniProt P63096); experiment: qHTS Assay for Inhibitors of RGS12 GoLoco Motif Activity (Green Fluorophore) (AID 879);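 further: 0% = labeled peptide with Gαi1 and full inhibition = labeled peptide alone without protein; negative values mean loss of peptide binding seen as reduced polarization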
Chain of Guanine nucleotide-binding protein G(i) subunit alpha-1 (Homo sapiens) (P63096 whole entry, looked up): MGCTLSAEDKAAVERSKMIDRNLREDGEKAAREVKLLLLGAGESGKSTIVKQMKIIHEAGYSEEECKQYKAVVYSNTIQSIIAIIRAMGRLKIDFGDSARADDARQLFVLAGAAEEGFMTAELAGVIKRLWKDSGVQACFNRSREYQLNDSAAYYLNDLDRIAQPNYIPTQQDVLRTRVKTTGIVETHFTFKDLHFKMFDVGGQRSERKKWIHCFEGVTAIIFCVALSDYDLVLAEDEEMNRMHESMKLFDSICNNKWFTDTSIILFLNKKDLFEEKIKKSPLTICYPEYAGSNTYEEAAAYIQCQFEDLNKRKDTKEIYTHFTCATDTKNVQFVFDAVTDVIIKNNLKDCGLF
Summary of the method: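 A drop in FITC polarization marked displacement of the FITC-tagged RGS12 GoLoco peptide (10 nM) from Gαi1 (50 nM). Compounds were incubated 10 min at room temperature in Tris pH 7.5 buffer containing 150 mM NaCl, 0.1 mM GDP and 0.05% NP40; unlabeled peptide titration served as control.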

[14] = biological target: Pyruvate kinase (Leishmania mexicana) (UniProt Q27686); experiment: qHTS Validation Assay for Inhibitors of Leishmania Mexicana Pyruvate Kinase (AID 945);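 further: 0% = DMSO only neutral control wells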
Chain of Pyruvate kinase (Leishmania mexicana) (Q27686 2-499 E452W): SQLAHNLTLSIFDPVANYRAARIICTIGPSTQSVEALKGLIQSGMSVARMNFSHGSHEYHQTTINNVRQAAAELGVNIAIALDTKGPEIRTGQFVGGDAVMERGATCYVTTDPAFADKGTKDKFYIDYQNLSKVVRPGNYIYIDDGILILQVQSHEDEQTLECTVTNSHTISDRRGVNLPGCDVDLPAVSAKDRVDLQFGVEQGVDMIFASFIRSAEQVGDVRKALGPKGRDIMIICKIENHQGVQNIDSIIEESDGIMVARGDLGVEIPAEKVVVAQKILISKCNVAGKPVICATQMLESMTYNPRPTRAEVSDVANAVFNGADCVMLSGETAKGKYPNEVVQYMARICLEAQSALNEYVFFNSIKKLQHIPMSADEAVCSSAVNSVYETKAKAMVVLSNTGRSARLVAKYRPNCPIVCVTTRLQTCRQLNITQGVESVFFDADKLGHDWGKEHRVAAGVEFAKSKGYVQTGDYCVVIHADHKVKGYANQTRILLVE
Summary of the method: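 Substrate mix (0.5 mM PEP, 0.1 mM ADP, 7 mM MgCl2, 50 mM KCl, pH 7.2 imidazole) received compound by pin tool, then 0.2 nM LmPYK E451W. After 1 h at room temperature, PKLight was added and luminescence measured.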

[15] = biological target: Pyruvate kinase PKM (Homo sapiens) (UniProt P14618); experiment: qHTS Assay for Activators of Human Muscle Pyruvate Kinase (AID 954; active means well fitted curve in the direction sought with a large enough effect, not every such curve was filed as active;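 further: 0% = uninhibited enzyme and -100% = no enzyme or full thiadiazolimine inhibition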)
Chain of Pyruvate kinase PKM (Homo sapiens) (P14618 whole entry, looked up): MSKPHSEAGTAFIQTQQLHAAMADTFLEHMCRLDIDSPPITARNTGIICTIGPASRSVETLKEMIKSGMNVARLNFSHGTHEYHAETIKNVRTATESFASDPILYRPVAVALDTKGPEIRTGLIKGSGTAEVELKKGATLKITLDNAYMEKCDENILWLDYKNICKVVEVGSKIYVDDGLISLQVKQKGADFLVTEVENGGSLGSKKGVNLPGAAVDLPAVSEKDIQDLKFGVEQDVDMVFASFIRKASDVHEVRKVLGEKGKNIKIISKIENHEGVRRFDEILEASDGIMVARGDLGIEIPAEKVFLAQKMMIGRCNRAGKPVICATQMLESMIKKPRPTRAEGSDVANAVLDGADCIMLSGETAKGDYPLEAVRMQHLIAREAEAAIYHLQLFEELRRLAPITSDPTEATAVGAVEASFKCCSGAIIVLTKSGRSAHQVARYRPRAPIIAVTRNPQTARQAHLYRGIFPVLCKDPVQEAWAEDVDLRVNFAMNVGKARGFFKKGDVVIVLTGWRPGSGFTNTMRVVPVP
Summary of the method: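 PKM2, human, >95% pure, 0.1 nM; PEP 0.5 mM (Km), ADP 0.1 mM; 50 mM imidazole pH 7.2, 50 mM KCl, 0.01% Tween 20, 0.05% BSA; 1 h RT; luciferase luminescence readout.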

[16] = biological target: Alpha-galactosidase A (Homo sapiens) (UniProt P06280); experiment: Counterscreen for Glucocerebrosidase Inhibitors: qHTS Assay for Human alpha-Galactosidase at pH 4.5 (AID 992); further: 0% is about no effect
Chain of Alpha-galactosidase A (Homo sapiens) (P06280 whole entry, looked up): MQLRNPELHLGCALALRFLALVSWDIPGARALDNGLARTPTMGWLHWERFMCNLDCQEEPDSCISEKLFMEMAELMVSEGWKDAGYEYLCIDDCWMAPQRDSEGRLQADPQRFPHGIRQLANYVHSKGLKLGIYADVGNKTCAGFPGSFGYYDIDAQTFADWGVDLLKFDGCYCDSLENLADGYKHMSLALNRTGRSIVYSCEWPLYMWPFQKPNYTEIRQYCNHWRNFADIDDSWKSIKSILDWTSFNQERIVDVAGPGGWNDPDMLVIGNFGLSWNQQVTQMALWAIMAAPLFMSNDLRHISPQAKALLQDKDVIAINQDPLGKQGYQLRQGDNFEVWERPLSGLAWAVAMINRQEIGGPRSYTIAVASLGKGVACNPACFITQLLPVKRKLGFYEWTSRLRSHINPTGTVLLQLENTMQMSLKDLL
Summary of the method: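 Fluorogenic 4-MU alpha-D-galactoside (80 uM) hydrolysis, 2 nM enzyme, pH 4.5 citrate buffer + 0.005% Tween-20; 20 min RT; NaOH/glycine pH 10 stop; Ex365/Em440. Compounds titrated 0.7 nM–77 uM; Hill-equation AC50.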

[17] = biological target: alpha-glucosidase (Oryza sativa, rice) (UniProt Q653V4); experiment: Counterscreen for Glucocerebrosidase Inhibitors: qHTS Assay for Rice alpha-Glucosidase at pH 5.0 (AID 997);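 further: 0% = full activity with enzyme and -100% = basal without enzyme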
Summary of the method: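 Endpoint fluorogenic assay at pH 5.0: compounds (0.7 nM to 77 uM) titrated against 4 nM rice enzyme and 400 uM 4-MU-alpha-glucoside for 20 min at room temperature; NaOH/glycine stop, read ex 365/em 440 nm, Hill-fitted AC50.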

[18] = biological target: DNA dC->dU-editing enzyme APOBEC-3G (Homo sapiens) (UniProt Q9HC16); experiment: qHTS for inhibitors of Vif-A3G interactions: Validation (AID 588379); further: 0% is about no effect
Chain of DNA dC->dU-editing enzyme APOBEC-3G (Homo sapiens) (Q9HC16 whole entry, looked up): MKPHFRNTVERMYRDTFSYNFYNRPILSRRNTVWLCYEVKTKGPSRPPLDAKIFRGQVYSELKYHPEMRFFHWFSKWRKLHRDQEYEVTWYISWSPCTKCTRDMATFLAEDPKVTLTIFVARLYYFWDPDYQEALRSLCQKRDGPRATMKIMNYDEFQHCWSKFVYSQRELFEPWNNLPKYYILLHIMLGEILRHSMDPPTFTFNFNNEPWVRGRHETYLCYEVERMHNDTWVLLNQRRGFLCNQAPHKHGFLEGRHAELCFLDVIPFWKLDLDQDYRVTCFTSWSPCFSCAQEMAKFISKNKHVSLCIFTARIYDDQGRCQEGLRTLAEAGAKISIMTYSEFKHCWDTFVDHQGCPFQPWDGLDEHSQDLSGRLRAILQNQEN
Summary of the method: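 Yellow fluorescence (Ex 488, Em 500-530) of Vif-coexpressing HeLa A3G-eYFP cells, scanned by Acumen cytometer, reports blocked A3G degradation. Cells plated at 700/well overnight at 37 deg C before compound addition, then a further overnight compound incubation at 37 deg C.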

[19] = qHTS Assay for Identification of Small Molecule Antagonists for NFkB Signaling Pathway (AID 895; active means well fitted inhibition curve with a large enough effect in the signal ratio, with a control signal flat, not every such curve was filed as active; the % refers to the signal ratio; further: on the % scale 0 is the no-effect control and ±100 the full control effect)
Summary of the method: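 Beta-lactamase reporter read-out (460 and 530 nm emission ratio, 405 nm excitation, 2 hrs substrate loading RT) after 5 hr stimulation with 10 pM TNF alpha in compound-treated NFkB-bla ME-180 cells in low-serum medium.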

[20] = biological target: Cytochrome P450 2C19 (Homo sapiens) (UniProt P33261); experiment: qHTS Assay for Inhibitors and Substrates of Cytochrome P450 2C19 (AID 899); further: on the % scale 0 is the no-effect control and ±100 the full control effect; nearly all actives have a fitted effect of over 60% in size
Summary of the method: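 Reactions contain 5nM enzyme, 10uM Luciferin-H EGE (KM) and 50mM KPO4; compound preincubates 10 min at 37C, NADPH regeneration starts turnover for 60 min. Luminescence after detection reagent gives activity.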

[21] = measured here: cell count channel max response
[22] = measured here: lipid channel max response

C[C@@H](Cc1ccccc1)Nc1ncnc2c1ncn2[C@@H]1O[C@H](CO)[C@@H](O)[C@H]1O
inactive: Potency [1] | Potency [2]

Nc1ccccc1C(=O)C[C@H](N)C(=O)O
inactive: Potency [1] | Potency [2]

CC(C)NC[C@@H](O)COc1ccc(COCCOC(C)C)cc1
2.54% and -5.68%: max response [11, 21]
inactive: activity change, negative = inhibition ([3]; at 17.2 µM (top of the series)) -0.912% | Potency [4] | activity change, negative = inhibition ([5]; at 17.2 µM (top of the series)) 3.53% | activity, negative = inhibition ([6]; at 17.2 µM (top of the series)) 15.4% | Potency [7] > 20.6 µM and > 46 µM | Potency [8] > 20.6 µM and > 46 µM | Potency [9] | Potency [10] | activity change, negative = inhibition ([11]; at 25.7 µM (top of the series)) -1.04% | activity change, negative = inhibition ([11]; at 57.5 µM (top of the series)) 0.281% | Potency [12] | Potency [1] | Potency [2]
6.08% and -6.81%: max response [11, 22]

NCCC(=O)c1ccccc1N
inactive: Potency [1] | Potency [2]

NCCNC(=O)Cc1ccc(NC(=O)Cc2ccc(Nc3ncnc4c3ncn4[C@@H]3O[C@H](CO)[C@@H](O)[C@H]3O)cc2)cc1
inactive: Potency [1] | Potency [2]

CC(C)C(N)C(=O)O (stereo not given)
inactive: Potency [1] | Potency [2]

O=C(NCCNC[C@@H](O)COc1ccc(O)cc1)N1CCOCC1
-11.7% and -2.05%: max response [11, 21]
inactive: activity change, negative = inhibition ([3]; at 17.2 µM (top of the series)) -7.17% | activity change, negative = inhibition ([3]; at 38 µM (top of the series)) -6.28% | Potency [4] | activity change, negative = inhibition ([5]; at 17.2 µM (top of the series)) -2.05% | activity change, negative = inhibition ([5]; at 38 µM (top of the series)) -2.2% | activity, negative = inhibition ([6]; at 17.2 µM (top of the series)) 6.36% | activity, negative = inhibition ([6]; at 38 µM (top of the series)) -6.64% | Potency [7] > 46 µM and > 20.6 µM | Potency [8] > 46 µM and > 20.6 µM | Potency [9] | Potency [10] | outcome [13] | Potency [14] | outcome [15] | outcome [16] | outcome [17] | activity change, negative = inhibition ([11]; at 25.7 µM (top of the series)) -1.5% | activity change, negative = inhibition ([11]; at 57.5 µM (top of the series)) -3.4% | Potency [12] | Potency [18] | Potency [1] | Potency [2]
-12.6% and -5.19%: max response [11, 22]

CCCCCCCC(=O)OC[C@H](CO)OC(=O)CCCCCCC
inactive: activity change, negative = inhibition [1] 4.76% [at 6.83 µM] | activity change, negative = inhibition [2] -8.21% [at 3.88 µM]

CC(C)NC[C@H](O)c1ccc(NS(C)(=O)=O)cc1
inactive: activity change, negative = inhibition ([3]; at 17.2 µM (top of the series)) -5.04% | activity change, negative = inhibition ([3]; at 38 µM (top of the series)) -0.189% | Potency [4] | activity change, negative = inhibition ([5]; at 38 µM (top of the series)) -7.39% | activity, negative = inhibition ([6]; at 17.2 µM (top of the series)) -2.38% | activity, negative = inhibition ([6]; at 38 µM (top of the series)) 2.96% | Potency [7] > 46 µM and > 20.6 µM | Potency [8] > 46 µM and > 20.6 µM | Potency [9] | Potency [10] | outcome [13] | Potency [19] | Potency [20] | outcome [17] | activity change, negative = inhibition ([11]; at 25.7 µM (top of the series)) -2.05% | activity change, negative = inhibition ([11]; at 57.5 µM (top of the series)) -2.56% | Potency [12] | Potency [18] | Potency [1] | Potency [2]
-18.7% and 20.5%: max response [11, 21]
-18.8% and 17.8%: max response [11, 22]

COC(=O)C[C@H](NC(=O)[C@H](C)NC(=O)[C@@H](NC(=O)OCc1ccccc1)C(C)C)C(=O)CF (Cbz-Val-Ala-Asp(OMe)-CH2F)
inactive: Potency [1] | Potency [2]
